Assay results published in PubChem BioAssay (NCI).
This is part of a sample that, as a whole, favours compounds with a hit. Of some 83,000 tested, about 20% had one in any assay.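 Note: values are percent growth. 100 is the growth of untreated cells, values between 100 and 0 indicate rising inhibition; between -100 and 0 indicates cell death.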 Unmarked numbers belong to inactive results. The source made the active and inactive calls. Rule for the calls: active = growth percent below 10; inactive = the rest.

Tests used:
Experiment in all cases: NCI-60 one-dose screen, 48 h (100 = growth as untreated, 0 = no growth, -100 = all killed)
Conditions in all cases: 10 µM
[1] = system: NCI-H23 lung
[2] = system: NCI-H226 lung
[3] = system: NCI-H322M lung
[4] = system: HOP-62 NSCLC
[5] = system: NCI-H460 lung
[6] = system: HOP-92 NSCLC
[7] = system: A549/ATCC NSCLC
[8] = system: 786-0 renal
[9] = system: COLO 205 colon
[10] = system: NCI-H522 lung

| Compound | growth [1] | growth [2] | growth [3] | growth [4] | growth [5] | growth [6] | growth [7] | growth [8] | growth [9] | growth [10] |
| --- | --- | --- | --- | --- | --- | --- | --- | --- | --- | --- |
| N#CC(=Nc1cccc(F)c1)C1=C(O)c2ccccc2C1=O | 94.8% | 79.6% | 96.3% | 88.4% | 102% | 63.8% | 95.6% | 97.5% | 96% |  |
| Cc1ccc(O)c(C(=O)c2ccccc2)c1 | 98.4% | 104% | 138% | 114% | 113% | 93.8% | 95.9% | 111% | 113% |  |
| CCCCCC(C)(CC(=O)O)CC(=O)O | 115% | 97% | 113% | 101% | 108% | 119% | 101% | 107% | 116% |  |
| CC(C)C1CCCCC1O (configuration not stated) | 95.4% | 112% | 124% | 102% | 109% | 101% | 102% |  | 108% |  |
| CCCCCCCO | 106% | 94.7% | 92.6% | 98.8% | 110% | 88.7% | 102% | 110% | 118% |  |
| COc1cc(CN)ccc1O | 99.4% | 99.8% | 89.7% | 98.3% | 91.4% |  | 98.6% | 100% |  | 88% |
| CCCC(=O)c1cc(C)ccc1OC | 108% | 99.7% | 126% | 101% | 106% | 81.5% | 111% |  | 112% |  |
| Oc1ccccc1O | 97.7% | 102% | 91.2% | 95.9% | 100% | 90.5% | 78.1% |  | 93.8% |  |
| CCCOC(=O)C(O)c1ccccc1 (configuration not stated) | 106% | 105% | 132% | 99.8% | 107% | 95% | 126% |  | 115% |  |
| CC(=O)C1CCCCC1 | 103% | 89.9% | 105% | 96% | 102% | 77.5% | 97.2% | 98.8% | 101% |  |
| N#CCCc1ccc(O)cc1 | 117% | 102% | 102% | 104% | 103% | 108% |  | 104% | 114% |  |
| CC(=O)OC(OC(C)=O)C1CCCO1 (configuration not stated) | 97.4% | 103% | 114% | 99.2% | 109% | 94.1% | 101% |  | 105% |  |
| O=[N+]([O-])c1ccccc1S(=O)c1ccccc1[N+](=O)[O-] | 95.9% | 111% | 95.5% | 108% | 105% | 76.2% | 101% | 111% | 106% |  |
| C=CCNc1ccccc1 | 102% | 103% | 106% | 86.9% | 108% | 88.5% | 101% |  | 112% |  |
| CC(CN1CCCCC1)NC(=O)c1scnc1-c1ccccc1 (configuration not stated) | 101% | 108% | 95.6% | 100% | 111% | 91.9% | 96.8% | 102% | 104% |  |
| CC1(C)Nc2cccc3c(N=Nc4ccc(N=Nc5ccccc5)c5ccccc45)ccc(c23)N1 | 85.1% | 94% | 91.4% | 93.1% | 92.1% | 82.6% | 99.3% | 122% | 89.2% |  |
| COc1ncnc2c1cnn2C | 106% | 106% | 116% | 94.4% | 106% | 99.9% | 105% |  | 104% |  |
| CCCC1(c2ccccc2)NC(=O)NC1=O (configuration not stated) | 110% | 97% | 124% | 102% | 109% | 78.4% | 119% |  | 114% |  |

| Compound | growth [1] | growth [2] | growth [3] | growth [4] | growth [5] | growth [6] | growth [7] | growth [8] | growth [9] | growth [10] |
| --- | --- | --- | --- | --- | --- | --- | --- | --- | --- | --- |
| CC(C)OC(C(=O)O)c1ccccc1 (configuration not stated) | 101% | 108% | 117% | 91.1% | 109% | 81.3% | 105% |  | 111% |  |
| O=C1Cc2ccccc2C(=O)O1 | 107% | 108% | 110% | 108% | 108% | 92% | 110% |  | 123% |  |
| CCCCOC(OCCCC)c1ccccc1 | 95% | 107% | 104% | 117% | 109% | 101% | 91.4% | 105% | 112% |  |
| COC(=O)C(O)c1ccccc1 (configuration not stated) | 106% | 107% | 125% | 105% | 105% | 95.6% | 115% |  | 111% |  |
| CCS(=O)(=O)c1cc(=O)[nH]c(=O)[nH]1 | 99.9% | 107% | 87.4% | 106% | 106% | 162% | 102% | 100% | 113% |  |
| CC(C)(N)COS(=O)(=O)O | 116% | 104% | 115% | 98.3% | 103% | 87.6% |  | 94.7% | 105% |  |
| Cc1ccc(C(=O)c2ccccc2)c(C)c1 | 99.6% | 104% | 105% | 95% | 110% | 111% | 110% |  | 109% |  |
| Cc1nc2ccccc2c(C(=O)O)c1O | 104% | 91% | 117% | 88.3% | 110% |  | 103% | 103% |  | 104% |
| COC(=O)CCCCC1=CCC2C(=O)C=C(O)C2C1 (configuration not stated) | 100% | 102% | 92.4% | 91.8% | 105% | 85.2% | 98.7% | 99.9% | 111% |  |
| OCC1OC(OC2C(O)C(CO)OC2(CO)OC2OC(CO)C(O)C(O)C2O)C(O)C(O)C1O (configuration not stated) | 103% | 115% | 120% | 98.6% | 111% | 90.3% | 98% |  | 117% |  |
| CCc1nn(Cc2ccccc2)c2nc(C)c(CCc3ccccc3)c(Cl)c12 | 101% | 90.7% | 79.5% | 104% | 90.8% | 9.07% (active) |  | 85% | 110% |  |
| CCCCCCCCOC(=O)c1ccccn1 | 91.5% | 104% | 98.9% | 93.5% | 109% | 107% | 107% |  | 106% |  |
| Cc1cc(C)c(CC(=O)O)c(C)c1 | 100% | 99.8% | 100% | 107% | 105% | 90.5% | 104% |  | 108% |  |
| CC1NC(=O)NC1CCCCCC(=O)O (configuration not stated) | 100% | 103% | 132% | 104% | 111% | 72.9% | 94.9% |  | 110% |  |
| O=C(Nc1ccccc1)OCCc1ccccc1 | 108% | 103% | 116% | 103% | 103% | 82.5% | 102% | 97.2% | 119% |  |
| Cc1cc(C(C)(C)C)cc(C)c1Br | 104% | 111% | 121% | 99.8% | 103% | 75.5% | 109% |  | 112% |  |
| CN(c1ccccc1)c1ncnc2c1ncn2C | 101% | 107% | 115% | 103% | 101% | 105% | 87.3% | 106% | 105% |  |
| O=c1cc(-c2ccccc2)nc2cc(-c3ccco3)[nH]n12 | 96.5% | 102% | 95.6% | 88.3% | 104% |  | 56.7% | 111% | 95.6% | 71.8% |
